# How the values were obtained:
# Assay in all cases: thermal shift delta Tm vs DMSO control; higher = stronger stabilization (binding)
# Conditions in all cases: 12.5 µM; protein concentration 2 µM
# LOC_OS04G57630-cb004 = system: LOC_OS04G57630-cb004
# How it was run: (§1)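 Heating from 25°C to 95°C at 0.05°C/s, fluorescence was recorded for 19.5 μl wells of 2 μM E. coli-expressed, purified rice kinase domain in 100 mM potassium phosphate pH 7.5, 150 mM NaCl, 10% glycerol and 5 × SYPRO Orange with compound in DMSO. Boltzmann fits gave melting temperatures for this differential scanning fluorimetry assay. The shift reported is the mean of three replicates against the DMSO-only protein.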
# LOC_OS05G07850-cb002 = system: LOC_OS05G07850-cb002
# How it was run: as §1
# LOC_OS05G16824-cb004 = system: LOC_OS05G16824-cb004
# How it was run: as §1
# LOC_OS05G28520-cb001 = system: LOC_OS05G28520-cb001
# How it was run: as §1
# LOC_OS05G30820-cb001 = system: LOC_OS05G30820-cb001
# How it was run: as §1
# LOC_OS05G43570-cb004 = system: LOC_OS05G43570-cb004
# How it was run: as §1
# LOC_OS06G16330-cb003 = system: LOC_OS06G16330-cb003
# How it was run: as §1
# LOC_OS06G22820-cb001 = system: T1, LOC_OS06G22820-cb001
# T1 sequence (whole entry): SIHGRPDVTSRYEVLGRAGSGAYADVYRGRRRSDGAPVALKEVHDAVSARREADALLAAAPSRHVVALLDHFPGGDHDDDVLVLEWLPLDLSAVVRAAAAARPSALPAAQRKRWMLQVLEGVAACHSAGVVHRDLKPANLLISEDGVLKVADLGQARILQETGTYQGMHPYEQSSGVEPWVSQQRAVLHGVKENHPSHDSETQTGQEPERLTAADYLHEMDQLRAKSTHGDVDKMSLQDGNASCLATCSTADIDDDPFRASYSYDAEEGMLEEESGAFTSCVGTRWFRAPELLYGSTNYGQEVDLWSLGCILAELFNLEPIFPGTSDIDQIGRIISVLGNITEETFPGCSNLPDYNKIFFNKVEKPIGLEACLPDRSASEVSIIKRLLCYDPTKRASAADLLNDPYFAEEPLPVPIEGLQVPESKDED
# How it was run: as §1
# LOC_OS07G06570-cb004 = system: LOC_OS07G06570-cb004
# How it was run: as §1
# LOC_OS07G07230-cb001 = system: LOC_OS07G07230-cb001
# How it was run: as §1
# 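Note: purified Escherichia coli-expressed rice kinase domain construct.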
# Chain of LOC_OS06G16330-cb003 (as listed by the source): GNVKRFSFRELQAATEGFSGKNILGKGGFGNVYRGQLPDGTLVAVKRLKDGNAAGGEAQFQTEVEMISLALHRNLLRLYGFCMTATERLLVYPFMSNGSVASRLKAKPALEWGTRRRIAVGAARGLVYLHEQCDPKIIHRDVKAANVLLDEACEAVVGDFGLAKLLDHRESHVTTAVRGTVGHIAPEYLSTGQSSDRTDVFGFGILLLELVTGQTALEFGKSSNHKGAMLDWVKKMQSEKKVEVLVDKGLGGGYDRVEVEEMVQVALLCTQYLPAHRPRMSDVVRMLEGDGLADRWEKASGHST
SMILES,thermal shift delta Tm (LOC_OS04G57630-cb004),thermal shift delta Tm (LOC_OS05G07850-cb002),thermal shift delta Tm (LOC_OS05G16824-cb004),thermal shift delta Tm (LOC_OS05G28520-cb001),thermal shift delta Tm (LOC_OS05G30820-cb001),thermal shift delta Tm (LOC_OS05G43570-cb004),thermal shift delta Tm (LOC_OS06G16330-cb003),thermal shift delta Tm (LOC_OS06G22820-cb001),thermal shift delta Tm (LOC_OS07G06570-cb004),thermal shift delta Tm (LOC_OS07G07230-cb001)
CCCCOc1c(C(=O)c2c(F)cc(C)cc2F)c[nH]c2nncc1-2,0.1 °C,5.8 °C,-1.11 °C,-0.07 °C,0.47 °C,0.9 °C,0.88 °C,1.75 °C,0.61 °C,-0.1 °C
CN1CCN(C2CCN(C(=O)Nc3cc(Oc4ccc(NC(=O)C5(C(=O)Nc6ccc(F)cc6)CC5)c(F)c4)ccn3)CC2)CC1 [Golvatinib (E7050)],0.73 °C,5.87 °C,-0.83 °C,6.78 °C,0.39 °C,0.58 °C,2.41 °C,0.51 °C,1.02 °C,0.08 °C
Cc1cc(Nc2ncc(Cl)c(Nc3ccccc3S(=O)(=O)C(C)C)n2)c(OC(C)C)cc1C1CCNCC1 [Ceritinib (LDK378)],0.2 °C,3.05 °C,-1.5 °C,0.31 °C,0.63 °C,0.27 °C,4.76 °C,0.68 °C,1.5 °C,0.14 °C
Nc1nccc(Oc2ccc(NC(=O)c3c[nH]cc(-c4ccc(F)cc4)c3=O)cc2F)c1Cl,1.51 °C,14.9 °C,-0.78 °C,0.3 °C,0.92 °C,1.01 °C,6.76 °C,0.86 °C,0.57 °C,0.36 °C
CCn1c(=O)c(-c2ccc(-c3cncs3)cc2Cl)cc2cnc(Nc3ccc(N4CCN(C)CC4)cc3)nc21,0.31 °C,1.19 °C,0.07 °C,0.25 °C,0.51 °C,0.24 °C,-0.19 °C,0.67 °C,0.84 °C,0.19 °C
"Cc1cc(Nc2cc(N3CCN(C)CC3)nc(Sc3ccc(NC(=O)C4CC4)cc3)n2)n[nH]1 [Tozasertib (VX-680, MK-0457)]",5.53 °C,8.32 °C,15.4 °C,2.06 °C,0.66 °C,0.98 °C,5.98 °C,0.83 °C,0.91 °C,0.6 °C
N[C@@H]1CCCN(c2c(/C=C3\SC(=O)NC3=O)cccc2-c2ccccc2)C1,0.42 °C,2.29 °C,-1.84 °C,0.64 °C,0.34 °C,-0.01 °C,-0.21 °C,0.41 °C,1.48 °C,0.3 °C
CO[C@H]1C[C@@H]2CC[C@@H](C)[C@@](O)(O2)C(=O)C(=O)N2CCCC[C@H]2C(=O)O[C@H]([C@H](C)C[C@@H]2CC[C@@H](O)[C@H](OC)C2)CC(=O)[C@H](C)/C=C(\C)[C@@H](O)[C@@H](OC)C(=O)[C@H](C)C[C@H](C)/C=C/C=C/C=C/1C [Rapamycin (Sirolimus)],-0.27 °C,0.51 °C,-0.52 °C,0.16 °C,0.5 °C,0.84 °C,-0.23 °C,0.98 °C,1.23 °C,0.34 °C
O=C1c2c(O)cc(O)cc2OC(c2ccc(O)c(O)c2)C1O (stereo not given) [Taxifolin (Dihydroquercetin)],0.11 °C,3.32 °C,-0.02 °C,0.61 °C,0.75 °C,-0.08 °C,-0.04 °C,0.59 °C,0.96 °C,0.52 °C
